Source: PubChem BioAssay
Shown are actives, neighbours in structure and some others; about 6.6% of the full set was active somewhere.
Anthrax LF prot – inhibitors of Bacillus anthracis lethal factor protease. multiplex microsphere protease cleavage assay, LF. inhibition, % at 10 µM. 360,000 compounds, 0.12% hits. AID 588501; in the data active = inhibition above about 30%; inconclusive = no clear call, values can overlap the other calls; also: plate controls were buffer without enzyme for full effect and enzyme alone for no effect
GDH-TPI counter-1 – counter-screen for M. tuberculosis FBA inhibitors: GDH-TPI coupled enzymes; inhibition, % at 4.8 µM; AID 588335; 360,000 compounds, 1.2% hits; GDH-TPI coupled enzyme counterscreen, NADH absorbance; in the data active = inhibition above about 30%;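 also: 0% = DMSO wells and 100% = wells lacking the enzyme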
FBA Mtb inh – Mtb fructose-bisphosphate aldolase inhibition; 360,000 compounds, 2.3% hits; purified M. tuberculosis FBA, fluorescence read-out; inhibition, % at 1 µM; P9WQA3;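 also: 0% = vehicle and 100% = reference inhibitor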
Target sequence (P9WQA3 whole entry, looked up): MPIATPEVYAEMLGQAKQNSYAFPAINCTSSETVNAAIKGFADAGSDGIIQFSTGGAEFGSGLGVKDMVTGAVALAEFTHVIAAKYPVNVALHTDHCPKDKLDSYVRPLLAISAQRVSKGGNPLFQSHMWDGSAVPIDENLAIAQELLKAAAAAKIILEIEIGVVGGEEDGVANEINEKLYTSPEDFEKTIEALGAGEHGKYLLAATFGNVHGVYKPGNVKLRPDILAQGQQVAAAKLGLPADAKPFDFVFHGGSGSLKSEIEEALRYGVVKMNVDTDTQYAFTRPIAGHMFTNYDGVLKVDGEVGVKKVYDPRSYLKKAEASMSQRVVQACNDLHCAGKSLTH
BoNT-F LC inh – BoNT F light chain protease inhibition | inhibition, % at 10 µM | Multiplex microsphere protease cleavage assay, flow cytometry | 360,000 compounds, 0.22% hits; in the data active = inhibition above about 35%, passing the limit was not always enough; inconclusive = no clear call, values can overlap the other calls; also: plate controls were buffer without enzyme for full effect and enzyme alone for no effect
Autofluor counter – counter-screen for toxin protease inhibitors: compound fluorescence. 360,000 compounds, 3.1% hits. fluorescence intensity (no concentration beside the values). compound autofluorescence counterscreen, microsphere flow cytometry; stronger effect = higher value; in the data active = fluorescence intensity above about 16000; inconclusive = no clear call, values can overlap the other calls
BoNT-A LC inh2 – inhibitors of Botulinum neurotoxin A light chain protease; multiplex microsphere protease substrate cleavage, flow cytometry; inhibition, % at 10 µM; 360,000 compounds, 0.17% hits; in the data active = inhibition above about 30%; inconclusive = no clear call, values can overlap the other calls; also: plate controls were buffer without enzyme for full effect and enzyme alone for no effect
Mtb FBA inh conf – Mtb FBA inhibition, confirmed. shares compounds with FBA Mtb inh. purified M. tuberculosis FBA, fluorescence read-out. inhibition, % at 1 µM. 5,600 compounds, 78% hits. AID 651616;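 also: 0% = vehicle wells and 100% = reference inhibitor wells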
GDH-TPI counter-2 – GDH-TPI inhibition counter-screen for FBA inhibitors; shares compounds with FBA Mtb inh; GDH-TPI coupled enzyme counterscreen, fluorescence; inhibition, % at 1 µM; 5,600 compounds, 81% hits; AID 652141; in the data active = inhibition above about 10%
Active calls of the source: *; ? = inconclusive; · = not tested or not shown; + = active, no number. Rule as the data show it, unless noted: active = inhibition above about 27%; inactive = the rest.

SMILES	Anthrax LF prot	GDH-TPI counter-1	FBA Mtb inh	BoNT-F LC inh	Autofluor counter	BoNT-A LC inh2	Mtb FBA inh conf	GDH-TPI counter-2
COc1cc2c(cc1O)CC1c3c(cc(O)c(OC)c3-2)CCN1C (centres undefined)	-17	-11	27*	-30	4816	-1	101*	95*
O=C(NC1CCN(S(=O)(=O)c2cccc(Cl)c2)CC1)C1CCCCC1	-3	3	-2	2	5307	1	·	·
O=C(CN1CCOCC1)Nc1c2c(nc3ccccc13)N(Cc1ccccc1)CC2	0	8	44*	7	2782	0	60*	51*
Cc1oc2c(CN3CCOCC3)c(O)ccc2c(=O)c1-c1ccc(Br)cc1	-1	10	68*	2	3191	0	4	-4
CS(=O)(=O)Nc1ccccc1-c1cccc2nccn12	0	-1	40*	-5	3701	0	58*	39*
Nc1c(C(=O)NCC2CCCO2)c2nc3ccccc3nc2n1Cc1ccco1 (centres undefined)	9	2	86*	12	4491	7	-3	-7
CCc1nn(-c2ccccc2)c2c1-c1cc(OC)c(OC)cc1C1(N2)C(=O)Nc2ccccc21 (centres undefined)	4	21	2	-4	2461	1	·	·
Cc1cc(/C=N/NC(=O)Cn2c3ccccc3c(=O)c3ccccc32)c(C)n1-c1ccc(Cl)cc1	0	8	83*	-3	2885	0	144*	119*
Cc1c(C)c2ccc(OCC(=O)N[C@@H](Cc3ccccc3)C(=O)O)cc2oc1=O	-6	12	77*	6	5593	-1	95*	81*
CS(=O)(=O)Nc1ccc(-c2cncc3nccn23)cc1	-7	35*	63*	2	3643	0	65*	56*
Cc1c(OCC(=O)N[C@H](C(=O)O)c2ccccc2)ccc2c3c(c(=O)oc12)CCCC3	-5	11	31*	-3	5041	0	6	-4
Nc1ccc(C(=O)Nc2ccc3c(O)cc(S(=O)(=O)O)cc3c2)cc1	-3	14	0	-3	4133	0	·	·
Clc1ccc(Nc2ccc(-n3ccnc3)nn2)cc1Cl	-2	10	2	-10	?	-1	·	·
CCN(CC)CCCNC(=O)c1cn(CCOC)c(=O)c2c1c1ccccc1n2C	-2	5	29*	-3	10054	0	102*	96*
COCCNC(=O)Cn1nc(-c2ccc(C)cc2)c2ccccc2c1=O	0	-11	1	5	3625	-3	·	·
COCCN1C(=O)COc2ccccc2C1C(=O)Nc1c(C)cccc1C (centres undefined)	-5	·	·	0	5455	0	·	·
CCc1ccc(S(=O)(=O)N/N=C\c2ccc3c(c2)OCO3)cc1	0	16	-1	-5	4265	-1	·	·
O=C(NCc1cccc(Cl)c1)C1Cc2c(-c3ccccc3)ccnc2O1 (centres undefined)	3	3	-2	0	3693	0	·	·
CCn1c(=O)ccc2cc([N+](=O)[O-])ccc21	-3	-8	0	-4	4362	1	·	·
COC(=O)c1ccc2c(=O)n(CCCCCC(=O)NC(C)C)c(=O)[nH]c2c1	-2	1	10	-4	3110	0	·	·
CCOC(=O)C(CC)c1cc2n(c(=O)c1C#N)CCC21OCCO1 (centres undefined)	-2	·	69*	4	5622	0	+	+
CC(C)(C)n1nnnc1C(c1ccccc1)N1CCN(c2ncccn2)CC1 (centres undefined)	0	·	·	-1	5637	0	·	·
O=P(c1ccccc1)(c1ccccc1)c1nc(-c2ccccc2)oc1N1CCOCC1	-2	1	2	-5	4676	1	·	·
C/C(=N/NC(=O)c1sc(NS(=O)(=O)c2ccc(C)cc2)nc1C)c1sc(N)nc1C	-2	17	66*	-9	4958	-1	172*	140*
COc1cc(C(=O)NCCOc2cc(C)cc(C)c2)cc(OC)c1OC	-6	-9	0	-16	3481	-4	·	·
